The values that follow come from PubChem BioAssay.

Active and inactive are the calls of the source. Unless noted, the rule behind the calls is not given here.

Assay [1] deals with XIP peptide (Xip251-270) binding. The assay can be described thus: XIP fragment 251-270 binding compounds – biochemical, small-molecule microarray, fluorescence 635/667 nm, 0.1 µg/mL protein, primary screen (AID 1182). The following applies: fluorescent protein binding, 635 nm, higher = more signal, called active from +8 up or from −8 down.
The test system of the next assay is XIP peptide (Xip251-270). The assay can be described thus: compounds binding XIP fragment 251-270 – biochemical, small-molecule microarray, fluorescence 635/667 nm, 0.5 µg/mL protein, primary screen (AID 1183). The following applies: fluorescence 635 nm, higher = more signal.
The nature of assay [2]: blood-stage malaria parasite viability loss – strain 3D7, DAPI fluorescence, 100 nL, primary screen (AID 1184).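 Note: parasites grown inside human red blood cells in medium with human serum.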 The following applies: P. falciparum 3D7 growth, 3 d, higher = more signal.
The target of assay [3] is Homeobox protein Hox-A13 (Mus musculus) (UniProt Q62424). The assay can be described thus: disruptors of Hoxa13 oligonucleotide interaction – biochemical, fluorescence polarization, labeled oligonucleotide, primary screen (AID 1185). The following applies: Hoxa13:DNA binding, 15 min, higher = more signal, called active from +8 up or from −8 down. (Polarisation of emitted light reports the rotation of a fluorescent probe.)
Homeobox protein Hox-A13 (Mus musculus), sequence (Q62424 whole entry, looked up): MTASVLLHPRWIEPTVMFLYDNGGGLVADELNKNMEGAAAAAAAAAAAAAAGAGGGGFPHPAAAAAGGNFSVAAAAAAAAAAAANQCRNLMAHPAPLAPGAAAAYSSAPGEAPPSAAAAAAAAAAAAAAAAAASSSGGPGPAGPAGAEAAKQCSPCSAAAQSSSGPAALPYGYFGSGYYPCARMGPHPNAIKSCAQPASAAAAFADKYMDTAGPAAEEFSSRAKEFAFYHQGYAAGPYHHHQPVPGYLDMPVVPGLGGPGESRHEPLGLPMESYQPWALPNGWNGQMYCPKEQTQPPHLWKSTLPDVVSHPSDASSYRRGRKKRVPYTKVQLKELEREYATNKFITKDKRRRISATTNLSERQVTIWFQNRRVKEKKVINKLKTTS

The nature of assay [4]: blockers of DNA damage checkpoint Chk1 activation – imaging, HeLa, hydroxyurea, phospho-Chk1 antibody, percent positive cells, primary screen (AID 1186). The following applies: hydroxyurea-induced phospho-Chk1 immunofluorescence imaging, higher = more signal.
The nature of assay [5]: blockers of DNA damage checkpoint Chk1 activation – imaging, HeLa, hydroxyurea, phospho-Chk1 nuclear intensity, primary screen (AID 1187). The following applies: hydroxyurea-induced phospho-Chk1 immunofluorescence imaging, higher = more signal.

With `C=CCN1C(=O)[C@]2(O[C@H](CCn3cc([C@H](O)c4ccccc4)nn3)[C@@H]([Si](C)(C)c3ccc(OC)cc3)[C@@H]2C)c2ccccc21`, the composite z-score in assay [1] is 0.507 (inactive); in the assay with XIP peptide (Xip251-270), -0.579. In addition, the z-score in assay [2] is -1.69; in assay [3] it was -5.68 (inactive); in assay [4] it was -0.831 (inactive); in assay [5], -0.475 (inactive).

Turning to `COCCOC(=O)N1C(=O)[C@@]2(c3cc(C#CCC(C(=O)OC)C(=O)OC)ccc31)[C@H](C(=O)Nc1nc3ccccc3s1)[C@H]1C(=O)O[C@H](c3ccccc3)[C@H](c3ccccc3)N1[C@@H]2c1ccccc1OCCO`, the composite z-score in assay [1] is 1.95 (inactive); in the assay on XIP peptide (Xip251-270), 0.813. In addition, the z-score is -1.8 in assay [2], 3.19 (inactive) in assay [3], 0.0747 (inactive) in assay [4] and 0.233 (inactive) in assay [5].

Consider `COc1ccc([Si](C)(C)[C@H]2[C@H](CCO)O[C@@]3(C(=O)N(Cc4ccc(N(C=O)c5ccccc5)cc4)c4ccccc43)[C@@H]2C)cc1`, for which the composite z-score was 0.381 (inactive) in assay [1] and 0.282 with XIP peptide (Xip251-270). Moreover, the z-score is -1.93 in assay [2], -0.824 (inactive) in assay [3], 1.27 (inactive) in assay [4] and -0.123 (inactive) in assay [5].

For `Cc1nc2cc(Br)ccc2c(=O)o1`, the composite z-score is 0.312 (inactive) in assay [1] and 0.139 in the assay on XIP peptide (Xip251-270). The z-score in assay [2] was -0.973; in assay [3] it was 0.0804 (inactive); in assay [4], -0.131 (inactive); in assay [5], 0.134 (inactive).

Turning to `COC(=O)[C@@]1(Cc2ccc(OC)cc2)[C@H]2c3cc(C(=O)N4CCCC4)n(CCN4CNCC4=O)c3C[C@H]2CN1C(=O)c1ccccc1`, the figures for the composite z-score (in assay [1]; in the assay with XIP peptide (Xip251-270)) were 0.281 (inactive) and -0.35, respectively. The z-score in assay [2] is -1.8; in assay [3] it was -4.34 (inactive); in assay [4] it was 0.525 (inactive); in assay [5], 0.163 (inactive).

As to `CC(C)N1C(=O)[C@@]2(Cc3ccccc31)c1ccccc1C(=O)N(Cc1ccccc1Cl)[C@H]2c1ccc(CO)cc1`, the composite z-score was -0.26 (inactive) in assay [1] and 0.388 in the assay with XIP peptide (Xip251-270). In addition, the z-score in assay [2] was -0.113; in assay [3] it was -0.978 (inactive); in assay [4], -0.339 (inactive); in assay [5], -0.458 (inactive).

With `C=CCC(OC(C)=O)[C@@H]1[C@@H](N(Cc2cccc3ccccc23)C(=O)c2ccc(-c3ccccc3)cc2)c2cc(OCCCO)ccc2N1C(=O)c1ccc2ccccc2c1` (some centres not stated), the values for the composite z-score (in assay [1]; in the assay on XIP peptide (Xip251-270)) were -0.176 (inactive) and 0.0439, respectively. The z-score was -1.55 in assay [2], -1.35 (inactive) in assay [3], 0.145 (inactive) in assay [4] and -0.0284 (inactive) in assay [5].

Turning to `COCCOC(=O)N1C(=O)[C@@]2(c3cc(C#CCC(C(=O)OC)C(=O)OC)ccc31)[C@H](C(=O)N1CCN(c3ncccn3)CC1)[C@H]1C(=O)O[C@H](c3ccccc3)[C@H](c3ccccc3)N1[C@@H]2c1ccccc1OCCO`, the composite z-score in assay [1] was 0.171 (inactive); with XIP peptide (Xip251-270) it was 0.679. Moreover, the z-score in assay [2] is -2.03; in assay [3] it was -0.504 (inactive); in assay [4], 0.0845 (inactive); in assay [5], 0.176 (inactive).

For the compound `CC(C)N1C(=O)c2ccccc2[C@](C)(C(=O)NCCN2CCOCC2)[C@@H]1c1ccc(CO)cc1`, the composite z-score was 0.0317 (inactive) in assay [1] and -0.119 in the assay with XIP peptide (Xip251-270). The z-score was 0.437 in assay [2], -3.78 (inactive) in assay [3], -0.155 (inactive) in assay [4] and -0.332 (inactive) in assay [5].

On to `COCCOC(=O)N1C(=O)[C@@]2(c3cc(C#CC4(O)CCCCCC4)ccc31)[C@H](c1ccccc1OCCO)N1[C@H](c3ccccc3)[C@H](c3ccccc3)OC(=O)[C@H]1[C@@H]2C(=O)N1CCN(c2ncccn2)CC1`, for which the composite z-score in assay [1] is -0.0186 (inactive); in the assay with XIP peptide (Xip251-270), 0.744. Moreover, the z-score was -2.23 in assay [2], -0.571 (inactive) in assay [3], -0.353 (inactive) in assay [4] and -0.189 (inactive) in assay [5].

For the compound `CC(C)c1ccc(NN2C(C(O)c3ccc(B(O)O)cc3)C=CC3C(=O)N(c4ccccc4)C(=O)C32)cc1` (configuration not stated), the composite z-score in assay [1] was 1.04 (inactive); in the assay with XIP peptide (Xip251-270), 0.665. In addition, the z-score in assay [2] is 0.101; in assay [3], -4.18 (inactive); in assay [4], -0.337 (inactive); in assay [5], -0.659 (inactive).

Consider `COCCOC(=O)N1C(=O)[C@@]2(c3cc(C#Cc4ccc(OC)cc4)ccc31)[C@H](c1ccccc1OCCO)N1[C@H](c3ccccc3)[C@H](c3ccccc3)OC(=O)[C@H]1[C@@H]2C(=O)NC[C@H](O)c1ccccc1`, for which the composite z-score in assay [1] is 0.159 (inactive); in the assay on XIP peptide (Xip251-270), 0.815. Also, the z-score was -1.8 in assay [2], -1.34 (inactive) in assay [3], -0.203 (inactive) in assay [4] and -0.29 (inactive) in assay [5].

For `C=CCNC(=O)[C@@H]1[C@H]2C(=O)O[C@H](c3ccccc3)[C@H](c3ccccc3)N2[C@H](c2ccc(OCCO)cc2)[C@@]12C(=O)Nc1ccc(C#CCC(C(=O)OC)C(=O)OC)cc12`, the figures for the composite z-score (in assay [1]; in the assay with XIP peptide (Xip251-270)) were 1.21 (inactive) and 0.905, respectively. For the same compound, the z-score was -2.22 in assay [2], -1.05 (inactive) in assay [3], 0.222 (inactive) in assay [4] and 0.477 (inactive) in assay [5].

As for `C=C[C@@H](COC(=O)OC(C)(C)C)N(Cc1ccc(OC)cc1)S(=O)(=O)c1ccc(Br)cc1`, the composite z-score in assay [1] was 0.323 (inactive); in the assay on XIP peptide (Xip251-270) it was 0.219. The z-score in assay [2] is 0.605; in assay [3], -0.981 (inactive); in assay [4], 0.344 (inactive); in assay [5] it was 0.447 (inactive).

Regarding `C=CC[C@@]12N=C(c3ccc(OCCCO)cc3)O[C@@H]1c1ccccc1N(C)C2=O`, the composite z-score is 0.535 (inactive) in assay [1] and 0.759 in the assay on XIP peptide (Xip251-270). Also, the z-score in assay [2] is -1.9; in assay [3], -4.57 (inactive); in assay [4] it was 0.221 (inactive); in assay [5], 0.444 (inactive).

For `O=C(NC1CC1)[C@@H]1c2ccccc2C(=O)N(Cc2ccccc2Cl)[C@H]1c1ccc(CO)cc1`, the composite z-score in assay [1] was 0.628 (inactive); with XIP peptide (Xip251-270), 0.119. In addition, the z-score in assay [2] is -0.46; in assay [3], -2.23 (inactive); in assay [4] it was -0.825 (inactive); in assay [5], -1.13 (inactive).

Take `C=CCOC(=O)[C@H]1[C@@H]2C(=O)O[C@@H](c3ccccc3)[C@@H](c3ccccc3)N2[C@@H](c2ccc(OCCOC(=O)[C@H]3C[C@H]4C(=O)N[C@@H](CCCCN(C)C)C(=O)N4[C@H]3c3ccc(O)cc3)cc2)[C@]12C(=O)Nc1ccc(I)cc12`: the composite z-score was 0.768 (inactive) in assay [1] and 0.791 in the assay with XIP peptide (Xip251-270). For the same compound, the z-score was -0.193 in assay [2], -4.89 (inactive) in assay [3], 0.622 (inactive) in assay [4] and -0.163 (inactive) in assay [5].
